The panel holds about 79,000 compounds, 15% with a hit somewhere; the sample as a whole holds those more often. Activity calls are given as the source filed them. Rule as the data show it: active = growth inhibition above about 70%; inactive = the rest.
Tests used:
[1] = NCI Yeast Anticancer Drug Screen. Data for the rad52 strain (AID 147);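 also: 0% = growth of vehicle-treated control cultures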; conditions: S. cerevisiae rad52 mutant growth inhibition, hits give high values
How it was run: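 Here a repair-compromised yeast strain receives each compound; its growth is then quantified and normalised to vehicle-only controls.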

[2] = NCI Yeast Anticancer Drug Screen. Data for the wt1 strain (AID 149);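 also: 0% = growth of vehicle-treated wt1 cultures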; conditions: S. cerevisiae wt1 strain (SPY 50644) growth inhibition, hits give high values
How it was run: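 The wt1 strain was treated with compounds, and growth was compared with vehicle-treated cultures to give inhibition.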

[3] = NCI Yeast Anticancer Drug Screen. Data for the mgt1 strain (AID 153); conditions: S. cerevisiae mgt1 mutant growth inhibition, hits give high values
How it was run: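 Measured: inhibition of mgt1 yeast growth by compound, normalized to vehicle-treated cultures.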

[4] = NCI Yeast Anticancer Drug Screen. Data for the rad50 strain (AID 155);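 also: 0% = growth of vehicle-only cultures of the same strain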; conditions: S. cerevisiae rad50 strain growth inhibition, hits give high values
How it was run: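 Cells are treated with compound, grown, and their growth is then scored against vehicle-only cultures of the same repair-deficient yeast strain.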

[5] = NCI Yeast Anticancer Drug Screen. Data for the mec2-1 strain (AID 157); conditions: S. cerevisiae mec2-1 strain, hits give high values
How it was run: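 Using mec2-1 yeast: add compound, measure growth, express inhibition versus vehicle-treated cultures.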

[6] = NCI Yeast Anticancer Drug Screen. Data for the rad14 strain (AID 159);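 also: 0% = growth of vehicle-treated control cultures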; conditions: S. cerevisiae rad14 strain growth inhibition, hits give high values
How it was run: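 Readout: yeast growth inhibition, referenced to vehicle-only cultures. Strain bears a defined alteration in DNA damage repair.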

[7] = NCI Yeast Anticancer Drug Screen. Data for the sgs1 mgt1 strain (AID 161);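 also: 0% = growth of cultures given vehicle only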; conditions: S. cerevisiae sgs1 mgt1 strain, hits give high values
How it was run: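 Compounds are added to genetically altered yeast, and growth is compared with cultures given vehicle alone to give percent inhibition.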

[8] = NCI Yeast Anticancer Drug Screen. Data for the CLN2oe strain (AID 163);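 also: 0% = growth of vehicle-only control cultures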; conditions: S. cerevisiae CLN2oe strain, hits give high values
How it was run: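 Whole-cell yeast growth assay. A strain engineered for altered cell-cycle control received compound, and inhibition relative to vehicle-treated cultures was recorded.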

[9] = NCI Yeast Anticancer Drug Screen. Data for the cln2 rad14 strain (AID 165);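 also: 0% = growth equal to vehicle treated cultures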; conditions: S. cerevisiae cln2 rad14 strain, hits give high values
How it was run: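 Yeast strain cln2 rad14, bearing defects in cell cycle control and DNA repair, serves as the test system; values reflect growth inhibition compared with vehicle.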

[10] = NCI Yeast Anticancer Drug Screen. Data for the bub3 strain (AID 167); conditions: S. cerevisiae bub3 mutant strain, hits give high values
How it was run: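 Part of a panel of yeast mutants defective in DNA damage repair or cell cycle regulation. Each strain is grown with compound, and inhibition is calculated relative to solvent-treated cultures.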

[11] = NCI Yeast Anticancer Drug Screen. Data for the wt2 strain (AID 169);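 also: 0% = growth of vehicle-treated yeast cultures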; conditions: S. cerevisiae wt2 strain growth inhibition, hits give high values
How it was run: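 Treated yeast vs. vehicle-treated yeast: growth inhibition determined.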

[12] = NCI Yeast Anticancer Drug Screen. Data for the mlh1 strain (AID 171);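 also: 0% = growth of vehicle-treated control cultures of the same strain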; conditions: S. cerevisiae mlh1 strain growth inhibition, hits give high values
How it was run: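 A yeast strain with a defined genetic lesion serves as the test organism. Cultures receive compound or vehicle, and growth is measured.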

[13] = NCI Yeast Anticancer Drug Screen. Data for the sgs1 strain (AID 173);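 also: 0% = growth of vehicle-only control cultures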; conditions: S. cerevisiae sgs1 mutant, hits give high values
How it was run: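 A genetically defined yeast mutant is incubated with the test compound, and its growth is compared to that of the same strain given vehicle.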

[14] = NCI Yeast Anticancer Drug Screen. Data for the mlh1 rad18 strain (AID 175); conditions: S. cerevisiae mlh1 rad18 strain growth inhibition, hits give high values
How it was run: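 Steps: expose repair-defective yeast to compound; measure growth; express inhibition against vehicle-treated controls.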

[15] = NCI Yeast Anticancer Drug Screen. Data for the rad18 strain (AID 177); conditions: S. cerevisiae rad18 mutant growth inhibition, hits give high values
How it was run: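 Measured value is growth inhibition of a yeast strain bearing a DNA repair alteration, referenced to vehicle-treated cells.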

[16] = at 5.0 µM (retest, dose inferred, filed as 0.5)
[17] = at 50.0 µM (retest, dose inferred, filed as 5.0)

Measured: growth inhibition

COC(=O)Oc1cc(Cl)c(Cl)cc1Cl
inactive: [1]; at 1.2 µM 0% | [1]; at 3.7 µM 0% | [1]; at 11.0 µM -1% | [1]; at 33.0 µM 4% | [1]; at 100.0 µM 9% | [2]; at 1.2 µM -1% | [2]; at 3.7 µM -2% | [2]; at 11.0 µM -3% | [2]; at 33.0 µM -4% | [2]; at 100.0 µM 0% | [3]; at 1.2 µM -1% | [3]; at 3.7 µM 0% | [3]; at 11.0 µM 1% | [3]; at 33.0 µM -3% | [3]; at 100.0 µM 1% | [4]; at 1.2 µM 0% | [4]; at 3.7 µM 0% | [4]; [16] 4% | [4]; at 11.0 µM -1% | [4]; at 33.0 µM 2% | [4]; [17] -5% | [4]; at 50.0 µM 30.8% | [4]; at 100.0 µM 10% | [5]; at 1.2 µM 0% | [5]; at 3.7 µM 4% | [5]; [16] -4% | [5]; at 11.0 µM 3% | [5]; at 33.0 µM 5% | [5]; [17] 23% | [5]; at 50.0 µM 21.4% | [5]; at 100.0 µM 8% | [6]; at 1.2 µM 0% | [6]; at 3.7 µM 0% | [6]; at 11.0 µM 2% | [6]; at 33.0 µM 5% | [6]; at 100.0 µM 9% | [7]; [16] 3% | [7]; [17] 1% | [7]; at 50.0 µM 30.1% | [8]; at 1.2 µM -4% | [8]; at 3.7 µM -3% | [8]; at 11.0 µM -7% | [8]; at 33.0 µM -6% | [8]; at 100.0 µM -4% | [9]; [16] 3% | [9]; [17] 52% | [9]; at 50.0 µM 22.6% | [10]; at 1.2 µM 1% | [10]; at 3.7 µM 3% | [10]; [16] 12% | [10]; at 11.0 µM 1% | [10]; at 33.0 µM 3% | [10]; [17] 4% | [10]; at 50.0 µM 36% | [10]; at 100.0 µM 3% | [11]; at 1.2 µM 0% | [11]; at 3.7 µM -2% | [11]; at 11.0 µM -2% | [11]; at 33.0 µM -2% | [11]; at 100.0 µM -1% | [12]; at 1.2 µM 1% | [12]; at 3.7 µM -2% | [12]; at 11.0 µM -7% | [12]; at 33.0 µM 3% | [12]; at 100.0 µM 13% | [13]; at 1.2 µM 0% | [13]; at 3.7 µM 0% | [13]; at 11.0 µM 1% | [13]; at 33.0 µM 3% | [13]; at 100.0 µM 10% | [14]; [16] 7% | [14]; [17] 19% | [14]; at 50.0 µM 11.8%

Nc1nc(N)c2nc(CNc3ccc(C(=O)NC(CCC(=O)O)C(=O)O)cc3F)cnc2n1 (stereo unspecified)
active: [1]; at 33.0 µM 82% | [1]; at 100.0 µM 89% | [2]; at 100.0 µM 78% | [4]; [17] 86% | [4]; at 100.0 µM 74% | [5]; at 11.0 µM 81% | [5]; at 33.0 µM 93% | [5]; [17] 97% | [5]; at 50.0 µM 86.7% | [5]; at 100.0 µM 94% | [6]; at 100.0 µM 82% | [10]; [17] 82% | [10]; at 100.0 µM 73% | [15]; at 33.0 µM 72% | [15]; at 100.0 µM 80%
inactive: [1]; at 1.2 µM 28% | [1]; at 3.7 µM 42% | [1]; at 11.0 µM 62% | [2]; at 1.2 µM 13% | [2]; at 3.7 µM 12% | [2]; at 11.0 µM 17% | [2]; at 33.0 µM 50% | [3]; at 1.2 µM 19% | [3]; at 3.7 µM 16% | [3]; at 11.0 µM 15% | [3]; at 33.0 µM 36% | [3]; at 100.0 µM 63% | [4]; at 1.2 µM 7% | [4]; at 3.7 µM 18% | [4]; [16] 13% | [4]; at 11.0 µM 30% | [4]; at 33.0 µM 55% | [4]; at 50.0 µM 43% | [5]; at 1.2 µM 19% | [5]; at 3.7 µM 26% | [5]; [16] 26% | [6]; at 1.2 µM 0% | [6]; at 3.7 µM -19% | [6]; at 11.0 µM 0% | [6]; at 33.0 µM 54% | [7]; [16] -4% | [7]; [17] 56% | [7]; at 50.0 µM 39.5% | [8]; at 1.2 µM -8% | [8]; at 3.7 µM 13% | [8]; at 11.0 µM 18% | [8]; at 33.0 µM 17% | [8]; at 100.0 µM 46% | [9]; [16] 14% | [9]; [17] -2% | [9]; at 50.0 µM -5.05% | [10]; at 1.2 µM 6% | [10]; at 3.7 µM 6% | [10]; [16] 2% | [10]; at 11.0 µM 6% | [10]; at 33.0 µM 35% | [10]; at 50.0 µM 29.2% | [11]; at 1.2 µM -19% | [11]; at 3.7 µM -11% | [11]; at 11.0 µM -21% | [11]; at 33.0 µM 2% | [11]; at 100.0 µM 48% | [12]; at 1.2 µM 16% | [12]; at 3.7 µM 10% | [12]; at 11.0 µM 8% | [12]; at 33.0 µM 29% | [12]; at 100.0 µM 46% | [13]; at 1.2 µM 24% | [13]; at 3.7 µM 14% | [13]; at 11.0 µM 15% | [13]; at 33.0 µM 41% | [13]; at 100.0 µM 67% | [14]; [16] 18% | [14]; [17] 67% | [14]; at 50.0 µM -2.7% | [15]; at 1.2 µM 20% | [15]; at 3.7 µM 19% | [15]; at 11.0 µM 35%
